Measured values reported in PubChem BioAssay.
Calls of active or inactive are those of the source.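 Rule for the calls, unless noted: active = percent response above 42, roughly 3 SD of non-fluorescent test compounds; inactive = the rest.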

Legend:
[1] = inhibitors of CD8+ T cell-vesicle binding, pilot screen, LFA-1/ICAM-1 modulator project, MLPCN validation set, flow cytometry (AID 2523;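 active = response below a set limit, under 55% cells CD8-positive and vesicle-bound, and CD8 cells' 90th-percentile brightness under 279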;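 for vesicle binding response: mean PE anti-B7-1 fluorescence of CD8+ cells relative to row control; 100% = QL9-loaded vesicles with DMSO vehicle in the same plate row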); details: 2C mouse CD8+ T cells, at 7 µM, stronger effect = lower value; double positive events: measured here: CD8+/vesicle+ event percentage
[2] = target: Integrin beta-1 (Homo sapiens) + Integrin alpha-4 (Homo sapiens) (UniProt P13612+P05556); assay: inhibition of HUTS-21 binding to VLA-4, pilot screen, VLA-4 allosteric modulator project, U937 cells, HUTS-21 mAb, flow cytometry, validation set (AID 2674;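 active = inhibition above 50%, about 3 SD of the validation set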;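 note: antibody binding induced by the VLA-4 ligand LDV present at three times its Kd; 0% = LDV ligand with antibody and no compound and 100% = antibody without LDV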); details: HUTS-21 LIBS mAb binding, at 6.7 µM, stronger effect = higher value, binding induced by LDV ligand
[3] = superoxide lowering in aged yeast cells, pilot screen, validation compound set (AID 2706;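 active = superoxide response below 65% of plate, a cut near 3 SD across the whole screen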;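 note: yeast exposed to compound for one week at 30 degrees C before staining; 100% = mean of all compound wells on the same plate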); details: S. cerevisiae aging, superoxide DHE fluorescence; at 10 µM, stronger effect = lower value
[4] = target: Beta-adrenergic receptor kinase 1 (Homo sapiens) (UniProt P25098); assay: GRK2 binders displacing RNA aptamer, biochemical, validation, human GRK2, bead flow cytometry (AID 488806;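 active = aptamer binding inhibition above 30%, about 3 SD of noise from non-fluorescent compounds; inactive = inhibition at or below 30%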); details: bead-bound GRK2, FAM-aptamer displacement, at 10 µM, stronger effect = higher value
[5] = target: Beta-2 adrenergic receptor (Homo sapiens) (UniProt P07550); assay: beta2AR agonists driving receptor internalization, pilot screen, cell-based, FAP fluorogen, flow cytometry, validation set (AID 504459); details: Am2.2-beta2AR cells, FAP surface receptor flow cytometry; at 10 µM; stronger effect = higher value;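 note: agonist-driven loss of surface beta2AR via internalization measured by FAP dye flow cytometry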
[6] = target: AP-2 complex subunit beta (Homo sapiens) (UniProt P63010); assay: inhibitors of arrestin peptide binding to AP2, pilot screen, biochemical, validation set, GST-AP2 beads, flow cytometry (AID 504541;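 active = inhibition above 54%, about 3 SD of non-fluorescent compounds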;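 note: AP2 carries R879A mutation and is captured from E. coli lysate; bead-bound FITC arrestin peptide fluorescence measuring arrestin peptide binding to AP2; 0% = DMSO wells and 100% = excess unlabeled arrestin peptide control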); details: FITC arrestin peptide, at 10 µM, stronger effect = higher value, AP2 beta2 appendage fragment, R879A mutant
[7] = yeast V-ATPase proton transport modulators, S. cerevisiae, pHLuorin, HTS validation (AID 504600; in the data active = response above about 15%;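 note: plate controls were DMSO for no effect and reference compound for full effect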); details: S. cerevisiae pHLuorin cytosolic pH, at 10 µM, stronger effect = higher value
[8] = tested on: anti-desmoglein-3 scFv antibody binding to human DSG3; assay: inhibitors of anti-DSG3 scFv binding to DSG3, pilot screen, biochemical, validation compound set, bead-based, flow cytometry (AID 588368;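 active = binding below the plate cutoff, the plate median minus 3 SD, with a reading above zero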;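 note: signal is the median channel fluorescence of bead-bound GFP antibody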); details: Protein G beads, DSG3-Fc, scFv-GFP binding, at 10 µM, stronger effect = lower value
[9] = inhibitors of fungal efflux pumps CDR1, CDR2, MDR1, pilot screen, validation compound set, multiplex, phenotypic (AID 588506;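 active = efflux inhibition above 0.42, the validation set average plus 4 SD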;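 note: Nile Red retained in cells so higher fluorescence means more efflux inhibition; 0 = negative control wells and 1 = enniatin B 25 µM full block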); details: S. cerevisiae pump-expressing triplex, Nile Red efflux flow cytometry; at 10 µM; stronger effect = higher value; the pumps come from Candida albicans
[10] = target: ATP-binding cassette sub-family B member 6 (Homo sapiens) (UniProt Q9NP58); assay: ABCB6 transporter inhibitors, pilot screen, K562-ABCB6 cells, flow cytometry, validation set (AID 588550;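 active = inhibition above the screen-wide mean plus 3 SD, about 51%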;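 note: 0% = DMSO wells and 100% = benzethonium chloride 70 µM positive control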); details: K562-ABCB6 porphyrin accumulation, 1 h, at 10 µM, stronger effect = higher value
[11] = promoters of myeloid differentiation in arrested cells, primary screen, cell-based, GFP/MAC1 double positive, flow cytometry, validation set (AID 588685;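 active = differentiation response of at least 50%, scaled between solvent and reference control, from cells with both markers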;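 note: compound exposure lasts four days before antibody staining and flow analysis; 0% = DMSO wells and 100% = 5 µM fulvestrant positive control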); details: ER-HoxA9 marrow cells, stronger effect = higher value, normalized: vehicle 0, fulvestrant 100

Chain of AP-2 complex subunit beta (Homo sapiens) (P63010 whole entry, looked up, the tested form may be a part, one chain of several): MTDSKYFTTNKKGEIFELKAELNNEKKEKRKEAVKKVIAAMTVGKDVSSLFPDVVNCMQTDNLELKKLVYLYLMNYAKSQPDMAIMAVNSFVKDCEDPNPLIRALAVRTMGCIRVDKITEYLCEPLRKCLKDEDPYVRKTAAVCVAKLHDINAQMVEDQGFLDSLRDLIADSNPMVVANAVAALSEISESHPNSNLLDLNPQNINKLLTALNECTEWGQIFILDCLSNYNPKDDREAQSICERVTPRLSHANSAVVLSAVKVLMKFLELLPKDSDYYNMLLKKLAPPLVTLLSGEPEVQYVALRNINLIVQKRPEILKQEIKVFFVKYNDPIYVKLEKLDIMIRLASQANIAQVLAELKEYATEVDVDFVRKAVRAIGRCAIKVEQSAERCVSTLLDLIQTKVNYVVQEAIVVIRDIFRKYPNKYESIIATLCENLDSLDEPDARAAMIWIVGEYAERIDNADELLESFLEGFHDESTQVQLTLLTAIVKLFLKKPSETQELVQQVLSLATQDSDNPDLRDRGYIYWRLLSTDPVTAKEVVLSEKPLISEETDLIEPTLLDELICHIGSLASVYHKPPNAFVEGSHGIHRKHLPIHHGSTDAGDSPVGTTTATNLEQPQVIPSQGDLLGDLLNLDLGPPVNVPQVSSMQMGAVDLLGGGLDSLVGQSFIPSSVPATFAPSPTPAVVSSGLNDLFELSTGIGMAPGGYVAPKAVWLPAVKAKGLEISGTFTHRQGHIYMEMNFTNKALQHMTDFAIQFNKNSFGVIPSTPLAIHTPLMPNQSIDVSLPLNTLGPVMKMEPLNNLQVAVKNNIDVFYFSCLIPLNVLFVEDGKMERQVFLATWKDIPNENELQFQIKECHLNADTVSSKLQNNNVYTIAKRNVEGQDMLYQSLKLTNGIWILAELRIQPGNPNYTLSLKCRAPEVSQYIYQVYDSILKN
Chain of Integrin beta-1 (Homo sapiens) + Integrin alpha-4 (Homo sapiens) (P05556 whole entry, looked up): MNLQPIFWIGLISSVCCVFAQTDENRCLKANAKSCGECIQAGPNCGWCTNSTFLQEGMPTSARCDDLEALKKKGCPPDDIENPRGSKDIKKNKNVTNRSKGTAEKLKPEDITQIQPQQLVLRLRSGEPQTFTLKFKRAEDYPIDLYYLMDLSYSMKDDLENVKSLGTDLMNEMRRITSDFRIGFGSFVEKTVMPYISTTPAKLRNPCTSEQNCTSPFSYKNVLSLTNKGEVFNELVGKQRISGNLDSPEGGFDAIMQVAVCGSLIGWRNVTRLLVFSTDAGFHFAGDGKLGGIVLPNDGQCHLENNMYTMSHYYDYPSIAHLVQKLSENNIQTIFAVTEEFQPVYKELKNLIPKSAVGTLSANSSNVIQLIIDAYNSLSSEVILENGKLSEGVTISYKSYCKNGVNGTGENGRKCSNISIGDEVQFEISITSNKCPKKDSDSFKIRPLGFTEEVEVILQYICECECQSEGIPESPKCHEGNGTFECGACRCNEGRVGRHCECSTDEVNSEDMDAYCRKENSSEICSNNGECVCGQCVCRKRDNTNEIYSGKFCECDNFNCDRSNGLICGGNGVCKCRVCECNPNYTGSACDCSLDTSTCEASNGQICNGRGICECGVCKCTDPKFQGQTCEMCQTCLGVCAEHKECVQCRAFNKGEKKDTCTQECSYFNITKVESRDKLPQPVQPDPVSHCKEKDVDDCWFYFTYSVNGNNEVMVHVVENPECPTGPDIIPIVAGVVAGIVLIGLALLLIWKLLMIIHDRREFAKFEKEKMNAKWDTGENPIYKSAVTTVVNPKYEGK
Chain of Integrin beta-1 (Homo sapiens) + Integrin alpha-4 (Homo sapiens) (P13612 whole entry, looked up): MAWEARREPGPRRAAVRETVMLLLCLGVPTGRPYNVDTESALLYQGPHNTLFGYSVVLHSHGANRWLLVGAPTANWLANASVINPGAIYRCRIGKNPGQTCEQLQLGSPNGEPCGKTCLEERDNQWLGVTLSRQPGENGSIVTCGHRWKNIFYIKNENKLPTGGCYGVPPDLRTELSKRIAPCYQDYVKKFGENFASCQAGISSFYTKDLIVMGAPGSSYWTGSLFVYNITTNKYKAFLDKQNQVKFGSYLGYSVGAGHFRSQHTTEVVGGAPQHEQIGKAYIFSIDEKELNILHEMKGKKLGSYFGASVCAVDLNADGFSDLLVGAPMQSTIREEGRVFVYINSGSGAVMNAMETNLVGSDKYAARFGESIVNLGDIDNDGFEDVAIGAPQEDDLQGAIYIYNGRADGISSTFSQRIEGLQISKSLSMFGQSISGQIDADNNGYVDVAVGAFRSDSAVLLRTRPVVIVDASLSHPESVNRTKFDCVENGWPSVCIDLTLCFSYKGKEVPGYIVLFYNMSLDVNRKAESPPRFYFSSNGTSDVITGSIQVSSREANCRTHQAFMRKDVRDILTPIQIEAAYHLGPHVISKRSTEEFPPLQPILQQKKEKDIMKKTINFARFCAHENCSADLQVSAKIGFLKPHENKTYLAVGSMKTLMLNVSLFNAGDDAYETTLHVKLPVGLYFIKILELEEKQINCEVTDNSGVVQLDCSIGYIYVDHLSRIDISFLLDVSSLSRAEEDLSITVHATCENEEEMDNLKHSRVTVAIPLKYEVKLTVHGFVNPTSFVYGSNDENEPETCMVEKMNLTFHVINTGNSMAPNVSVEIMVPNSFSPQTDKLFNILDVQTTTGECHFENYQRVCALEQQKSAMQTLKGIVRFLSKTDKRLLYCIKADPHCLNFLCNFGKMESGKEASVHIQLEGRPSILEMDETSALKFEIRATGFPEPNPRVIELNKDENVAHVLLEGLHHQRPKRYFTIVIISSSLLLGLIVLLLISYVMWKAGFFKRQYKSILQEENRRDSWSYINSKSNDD
Chain of ATP-binding cassette sub-family B member 6 (Homo sapiens) (Q9NP58 whole entry, looked up): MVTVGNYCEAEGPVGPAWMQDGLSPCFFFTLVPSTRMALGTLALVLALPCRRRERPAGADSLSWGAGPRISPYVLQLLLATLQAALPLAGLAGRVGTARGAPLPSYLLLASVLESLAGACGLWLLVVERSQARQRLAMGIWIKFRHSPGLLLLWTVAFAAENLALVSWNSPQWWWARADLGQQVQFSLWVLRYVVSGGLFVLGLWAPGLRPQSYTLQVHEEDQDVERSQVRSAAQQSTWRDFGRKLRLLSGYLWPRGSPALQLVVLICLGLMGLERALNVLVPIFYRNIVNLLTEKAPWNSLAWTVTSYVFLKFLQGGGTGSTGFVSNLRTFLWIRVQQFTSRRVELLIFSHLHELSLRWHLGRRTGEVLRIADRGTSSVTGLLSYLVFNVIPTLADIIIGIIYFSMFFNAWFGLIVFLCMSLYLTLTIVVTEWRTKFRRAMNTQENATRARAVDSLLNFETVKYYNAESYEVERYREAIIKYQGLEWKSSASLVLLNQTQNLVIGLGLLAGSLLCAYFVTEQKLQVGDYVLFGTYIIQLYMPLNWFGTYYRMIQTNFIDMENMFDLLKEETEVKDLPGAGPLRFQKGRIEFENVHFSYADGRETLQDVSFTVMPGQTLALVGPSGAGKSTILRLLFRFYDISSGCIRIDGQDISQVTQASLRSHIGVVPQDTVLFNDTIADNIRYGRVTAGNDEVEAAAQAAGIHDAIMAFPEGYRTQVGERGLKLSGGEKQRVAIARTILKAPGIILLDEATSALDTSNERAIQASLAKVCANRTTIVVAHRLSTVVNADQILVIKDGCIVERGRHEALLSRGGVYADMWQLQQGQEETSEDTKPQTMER
Chain of Beta-adrenergic receptor kinase 1 (Homo sapiens) (P25098 whole entry, looked up): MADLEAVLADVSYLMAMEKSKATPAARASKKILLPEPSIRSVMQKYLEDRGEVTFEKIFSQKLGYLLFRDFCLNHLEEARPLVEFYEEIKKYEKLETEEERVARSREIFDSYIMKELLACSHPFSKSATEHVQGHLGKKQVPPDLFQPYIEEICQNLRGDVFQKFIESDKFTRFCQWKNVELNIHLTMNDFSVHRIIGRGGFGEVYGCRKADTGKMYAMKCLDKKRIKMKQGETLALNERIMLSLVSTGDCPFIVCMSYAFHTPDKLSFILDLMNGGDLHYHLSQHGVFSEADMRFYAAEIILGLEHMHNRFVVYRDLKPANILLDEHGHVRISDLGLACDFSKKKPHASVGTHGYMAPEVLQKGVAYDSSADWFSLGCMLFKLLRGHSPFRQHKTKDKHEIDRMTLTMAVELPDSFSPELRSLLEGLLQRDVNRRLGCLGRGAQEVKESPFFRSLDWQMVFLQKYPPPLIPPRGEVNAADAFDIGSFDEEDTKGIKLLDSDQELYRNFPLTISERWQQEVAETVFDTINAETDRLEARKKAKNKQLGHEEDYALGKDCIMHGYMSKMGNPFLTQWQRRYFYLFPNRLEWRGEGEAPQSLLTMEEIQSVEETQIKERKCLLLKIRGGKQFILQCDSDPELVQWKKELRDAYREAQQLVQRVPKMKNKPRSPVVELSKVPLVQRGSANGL
Chain of Beta-2 adrenergic receptor (Homo sapiens) (P07550 whole entry, looked up): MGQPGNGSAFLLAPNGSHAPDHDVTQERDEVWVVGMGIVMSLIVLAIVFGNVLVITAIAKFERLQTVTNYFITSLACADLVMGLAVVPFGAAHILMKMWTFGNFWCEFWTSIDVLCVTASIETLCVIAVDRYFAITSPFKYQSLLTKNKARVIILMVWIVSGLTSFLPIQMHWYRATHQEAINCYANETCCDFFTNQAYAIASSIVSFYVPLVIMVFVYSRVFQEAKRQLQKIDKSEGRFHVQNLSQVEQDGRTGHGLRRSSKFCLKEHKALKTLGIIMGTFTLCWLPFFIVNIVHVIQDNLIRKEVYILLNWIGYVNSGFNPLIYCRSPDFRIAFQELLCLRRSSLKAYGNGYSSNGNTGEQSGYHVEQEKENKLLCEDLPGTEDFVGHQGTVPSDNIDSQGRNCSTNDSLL

| Structure (SMILES) | double positive events [1] [%] | vesicle binding response [1] | inhibition [2] | superoxide response (% of plate) [3] | aptamer binding inhibition [4] | response [5] | inhibition [6] | response [7] | binding (% of control) [8] | efflux inhibition (fraction of control) [9] | inhibition [10] | differentiation response [11] |
| --- | --- | --- | --- | --- | --- | --- | --- | --- | --- | --- | --- | --- |
| C#CCN(C)CCCOc1ccc(Cl)cc1Cl | 56.3 | 64.3% (inactive) | -7.12% (inactive) | 96.4% (inactive) | 0% (inactive) | -6.11% (inactive) | -2.33% (inactive) | 1.85% (inactive) | 96.3% (inactive) | 0.3 (inactive) | 12% (inactive) | -1.64% (inactive) |
| CCOC(=O)COc1ccc2c(=O)c(-c3ccccc3)coc2c1 | 61.7 | 236% (inactive) | 21% (inactive) | 92.8% (inactive) | 0% (inactive) | -10.5% (inactive) | 1.34% (inactive) | 0.65% (inactive) | 100% (inactive) | -0.09 (inactive) | -4% (inactive) | -7.94% (inactive) |
| CC(=O)N1CC23C=CC(CC2CC12CCCCCC2)O3 (configuration not stated) | 61.4 | 200% (inactive) | 3.99% (inactive) | 102% (inactive) | 8% (inactive) | -21.9% (inactive) | -0.87% (inactive) | -29.7% (inactive) | 104% (inactive) | -0.09 (inactive) | 0% (inactive) | 0% (inactive) |
| CCc1cc2c3c(c(=O)oc2cc1O)CCCC3 | 67.8 | 257% (inactive) | -18.2% (inactive) | 93.2% (inactive) | 1% (inactive) | 1.88% (inactive) | -7.42% (inactive) | 2.52% (inactive) | 99.5% (inactive) | -0.21 (inactive) | 11% (inactive) | 4% (inactive) |
| COc1cc2c(cc1O)CCN(C(=O)c1ccco1)C2C (configuration not stated) | 59.4 | 242% (inactive) | 5.03% (inactive) | 98.4% (inactive) | -1% (inactive) | 0.24% (inactive) | 14.6% (inactive) | 0.13% (inactive) | 97.4% (inactive) | 0.22 (inactive) | 4% (inactive) | 8.8% (inactive) |
| OCC1(CCOc2ccccc2)CCN(CCCn2cccn2)CC1 | 62.6 | 287% (inactive) | 11.9% (inactive) | 86.7% (inactive) | 0% (inactive) | 22.2% (inactive) | -9.04% (inactive) | 3.24% (inactive) | 101% (inactive) | -0.39 (inactive) | 4% (inactive) | 7.2% (inactive) |
| C=C(C)COc1ccc(-c2nc(N)ncc2-c2ccc(OC)cc2)c(O)c1 | 55.6 | 43.9% (inactive) | 20.3% (inactive) | 111% (inactive) | 1% (inactive) | -10.8% (inactive) | -4.84% (inactive) | 1.42% (inactive) | 92% (inactive) | -0.45 (inactive) | 4% (inactive) | -9.53% (inactive) |
| O=c1oc2c(CN3CCN(CCO)CC3)c(O)ccc2cc1-c1ccccn1 | 62.7 | 150% (inactive) | -14.9% (inactive) | 88.3% (inactive) | -1% (inactive) | 59.8% (active) | -9.17% (inactive) | 5.97% (inactive) | 109% (inactive) | -0.06 (inactive) | 15% (inactive) | 10.6% (inactive) |
| CC(C)(C)c1ccc(C(O)CCCN2CCC(C(O)(c3ccccc3)c3ccccc3)CC2)cc1 (configuration not stated) | 64.6 | 199% (inactive) | 38.9% (inactive) | 54.7% (active) | -1% (inactive) | 74.7% (active) | 2.19% (inactive) | 16.5% (active) | 112% (inactive) | 0.59 (active) | 10% (inactive) | 0.92% (inactive) |
| COc1ccc(C(=O)NC(=O)NC2(C(Cl)(Cl)Cl)OCCO2)cc1 | 60.6 | 214% (inactive) | -21.6% (inactive) | 86.9% (inactive) | 4% (inactive) | -20.1% (inactive) | 13.5% (inactive) | -0.88% (inactive) | 94.7% (inactive) | 0.12 (inactive) | 9% (inactive) | -2.03% (inactive) |
| Cc1ccc(P(=O)(CSC(=N)N)c2ccc(C)cc2)cc1 | 60.2 | 155% (inactive) | 4.27% (inactive) | 95% (inactive) | 8% (inactive) | 1.61% (inactive) | 2.42% (inactive) | -0.71% (inactive) | 104% (inactive) | 0.3 (inactive) | 35% (inactive) | 4.2% (inactive) |
| COc1cccc(N2CC34C=CC(O3)C(C(=O)O)C4C2=O)c1 (configuration not stated) | 60.2 | 168% (inactive) | -19.5% (inactive) | 97.6% (inactive) | 0% (inactive) | -21.5% (inactive) | 28.1% (inactive) | -2.62% (inactive) | 102% (inactive) | 0.08 (inactive) | 3% (inactive) | 44% (inactive) |
| Cc1ccc(C(=O)N2CC3(C(C)C)CN(C(=O)c4ccc(C)cc4)CC(C(C)C)(C2)C3=O)cc1 | 59.7 | 224% (inactive) | -30.5% (inactive) | 97.1% (inactive) | 3% (inactive) | 24.4% (inactive) | 14.1% (inactive) | -0.93% (inactive) | 99.1% (inactive) | 0.76 (active) | 5% (inactive) | 7.2% (inactive) |
| COc1cc2ccc(=O)oc2c(O)c1OCC=C(C)C | 63.7 | 190% (inactive) | -12.9% (inactive) | 102% (inactive) | -1% (inactive) | -9.13% (inactive) | -0.67% (inactive) | -0.32% (inactive) | 98.2% (inactive) | 0.05 (inactive) | 10% (inactive) | 7.09% (inactive) |
| CCOCc1cc(C)[nH]c(=O)c1C#N | 60.2 | 225% (inactive) | 3.67% (inactive) | 98.3% (inactive) | 2% (inactive) | 1.78% (inactive) | -6.13% (inactive) | 1.03% (inactive) | 102% (inactive) | -0.21 (inactive) | 7% (inactive) | -4% (inactive) |
| O=C(C1CCCCC1)N1CC(=O)N2CCc3ccccc3C2C1 (configuration not stated) | 61.4 | 225% (inactive) | -2.82% (inactive) | 109% (inactive) | 1% (inactive) | -15.4% (inactive) | -1.09% (inactive) | -5.39% (inactive) | 101% (inactive) | 0 (inactive) | 3% (inactive) | 29.5% (inactive) |
| COc1ccccc1-c1c(C(F)(F)F)oc2cc(OC(=O)c3ccc([N+](=O)[O-])cc3)ccc2c1=O | 61.5 | 160% (inactive) | -1.97% (inactive) | 49.2% (active) | 2% (inactive) | -19.4% (inactive) | -4.55% (inactive) | 1.11% (inactive) | 99.3% (inactive) | 0.04 (inactive) | 1% (inactive) | -5.97% (inactive) |
| COc1cc2c(cc1OC)C1(CCCCC1)CN(C)C2 | 57.3 | 258% (inactive) | 16% (inactive) | 103% (inactive) | 5% (inactive) | 5.44% (inactive) | 4.18% (inactive) | 1.68% (inactive) | 89% (inactive) | 0.12 (inactive) | -22% (inactive) | 4% (inactive) |
| NC(=O)N1c2ccccc2C=Cc2ccccc21 | 56 | 120% (inactive) | 5.61% (inactive) | 112% (inactive) | 3% (inactive) | 13.8% (inactive) | 1.72% (inactive) | -12.4% (inactive) | 98.5% (inactive) | -0.07 (inactive) | 11% (inactive) | -3.11% (inactive) |
| OC(CCCN1CCCCC1)(c1ccccc1)c1ccccc1 | 62.8 | 250% (inactive) | 19.1% (inactive) | 104% (inactive) | -3% (inactive) | -0.72% (inactive) | -8.31% (inactive) | 2.56% (inactive) | 108% (inactive) | 0.34 (inactive) | 4% (inactive) | -2.46% (inactive) |
| COc1ccc(NC(=S)NCCc2c[nH]c3ccccc23)cc1 | 69.3 | 445% (inactive) | -1.97% (inactive) | 111% (inactive) | 1% (inactive) | -13.3% (inactive) | -10.2% (inactive) | -1.54% (inactive) | 108% (inactive) | 0 (inactive) | 8% (inactive) | -6.96% (inactive) |
| CCn1c2ccccc2c2cc(CC(N)=O)ccc21 | 60.8 | 153% (inactive) | 20.2% (inactive) | 92.7% (inactive) | -1% (inactive) | -19.5% (inactive) | 1.51% (inactive) | -10.1% (inactive) | 103% (inactive) | 0.04 (inactive) | 5% (inactive) | -0.06% (inactive) |
| COc1cccc(OC)c1C(=O)Nc1nc2ccc([N+](=O)[O-])cc2s1 | 60.8 | 91.9% (inactive) | -14.5% (inactive) | 101% (inactive) | -2% (inactive) | 4.56% (inactive) | 10.3% (inactive) | 1.22% (inactive) | 101% (inactive) | 0.005 (inactive) | 8% (inactive) | -3.11% (inactive) |
| CCCCC[C@H](O)/C=C/[C@@H]1[C@@H](C/C=C\CCCC(=O)O)[C@H]2CO[C@@H]1C2 | 59 | 192% (inactive) | -8.78% (inactive) | 110% (inactive) | -1% (inactive) | -18.1% (inactive) | 1.57% (inactive) | -0.38% (inactive) | 101% (inactive) | 0.08 (inactive) | -1% (inactive) | -10.9% (inactive) |
| Cc1cccc(C2=N/C(=C\c3cccnc3)C(=O)O2)c1 | 63.6 | 179% (inactive) | 5.03% (inactive) | 98.1% (inactive) | 2% (inactive) | 13.3% (inactive) | -1.05% (inactive) | -1.71% (inactive) | 104% (inactive) | 0.12 (inactive) | 3% (inactive) | 103% (active) |
| COc1cc2c3c(c1)C1(C(=O)N3C(C)(C)C=C2C)C(C#N)=C(N)Oc2cc(C)oc(=O)c21 (configuration not stated) | 60.1 | 172% (inactive) | 2.3% (inactive) | 96.8% (inactive) | -1% (inactive) | -71.3% (inactive) | -6.4% (inactive) | -0.54% (inactive) | 110% (inactive) | 0.4 (inactive) | 5% (inactive) | 79.2% (active) |
